Results filed as inconclusive are left out. Where a call stands in place of a potency, no number is given. Values without a mark were called inactive. Calls of active or inactive are those of the source. The call rests on the fitted dose curve; in most records, active means well fitted curve in the direction sought with a large enough effect; inconclusive means small, poorly fitted or top-dose-only effect, or another doubt; inactive means no such curve, though single readings can be large; an effect the other way counts as inactive or inconclusive.
Legend:
[1] = qHTS of pediatric cancer cell lines to identify multiple opportunities for drug repurposing: Primary screen for TC32 cells (AID 1347089); further: nearly all actives have a fitted effect of over 60% in size; further: potency means the concentration at half of the fitted maximal effect
Outline: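 Luminescent ATP read-out (CellTiter-Glo) of metabolically active TC32 cells after 48 h exposure. Concentration-response curves came from 11-point (MIPE, 0.78 nM–46 µM) or 8-point (NPC, 0.59 nM–46 µM) primary titrations; follow-up used 11 points.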

[2] = qHTS of pediatric cancer cell lines to identify multiple opportunities for drug repurposing: Primary screen for SJ-GBM2 cells (AID 1347091); further: potency means the concentration at half of the fitted maximal effect
Outline: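 Viability measured as metabolically active cells via CellTiter-Glo luminescence following 48 hours of compound exposure, 11-point dilutions in confirmatory testing. 500-1,000 cells/well plated 5 hours before dosing; controls were DMSO and 2.3 µM bortezomib.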

[3] = qHTS of pediatric cancer cell lines to identify multiple opportunities for drug repurposing: Primary screen for SK-N-MC cells (AID 1347093); further: potency means the concentration at half of the fitted maximal effect
Outline: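 Metabolically active cells were quantified by ATP-dependent luminescence (CellTiter-Glo, 15 min at room temperature) following 48 h treatment. Cells had been plated at 500-1,000 per well and settled for 5 h beforehand.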

[4] = qHTS of pediatric cancer cell lines to identify multiple opportunities for drug repurposing: Primary screen for BT-37 cells (AID 1347094); further: potency means the concentration at half of the fitted maximal effect
Outline: (§1)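 Cells seeded at 500-1,000 cells/well in growth media, rested 5 hours at 37 degrees C, 5% CO2, then dosed; MIPE compounds at 11-point (from 0.78 nM) and NPC at 8-point (from 0.59 nM) final concentrations. Viability by CellTiter-Glo luminescence after 48 hours.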

[5] = qHTS of pediatric cancer cell lines to identify multiple opportunities for drug repurposing: Primary screen for U-2 OS cells (AID 1347096); further: nearly all actives have a fitted effect of over 50% in size
Outline: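 Viability after 48 h compound treatment at 37C, 500-1,000 cells/well, read as ATP luminescence with CellTiter-Glo. Primary screens used 11-point (MIPE, 0.78 nM-46 µM) or 8-point (NPC, 0.59 nM-46 µM) final concentrations; follow-up screens used 11-point dilutions.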

[6] = qHTS of pediatric cancer cell lines to identify multiple opportunities for drug repurposing: Primary screen for Saos-2 cells (AID 1347097); further: nearly all actives have a fitted effect of over 40% in size; further: potency means the concentration at half of the fitted maximal effect
Outline: as §1

[7] = qHTS of pediatric cancer cell lines to identify multiple opportunities for drug repurposing: Primary screen for NB-EBc1 cells (AID 1347095); further: potency means the concentration at half of the fitted maximal effect
Outline: as §1

[8] = qHTS of pediatric cancer cell lines to identify multiple opportunities for drug repurposing: Primary screen for SK-N-SH cells (AID 1347098); further: nearly all actives have a fitted effect of over 65% in size; further: potency means the concentration at half of the fitted maximal effect
Outline: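 Cells (500-1,000/well) rested 5 h, then received compounds for 48 h; metabolically active cells were measured by CellTiter-Glo luminescence. Final concentrations spanned up to 46 µM (MIPE, 11-point) or 0.59 nM-46 µM (NPC, 8-point) in primary screens, 11-point in follow-ups.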

[9] = qHTS of pediatric cancer cell lines to identify multiple opportunities for drug repurposing: Primary screen for A673 cells (AID 1347092); further: nearly all actives have a fitted effect of over 45% in size; further: potency means the concentration at half of the fitted maximal effect
Outline: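 Cell viability of A673 measured by CellTiter-Glo ATP luminescence after 48 hours compound exposure. Dilution series spanned 0.78 nM to 46 µM (MIPE, 11-point) or 0.59 nM to 46 µM (NPC, 8-point); bortezomib 2.3 uM positive control.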

Row | SMILES | Potency [1] | Potency [2] | Potency [3] | Potency [4] | Potency [5] | Potency [6] | Potency [7] | Potency [8] | Potency [9]
1 | CCCCCCCCCCCCCCCC(=O)O[C@H]1[C@@H](O)[C@@H](O)[C@@H]([C@H](NC(=O)[C@@H]2C[C@@H](CCC)CN2C)[C@H](C)Cl)O[C@@H]1SC | inactive | inactive | 18.7 µM (active) | inactive | inactive | inactive |  |  | 
2 | CC(C)(OCc1nn(Cc2ccccc2)c2ccccc12)C(=O)O | inactive | inactive | 26.4 µM (active) | inactive | inactive | inactive | 11.8 µM (active) | 30.4 µM (active) | 
3 | C[C@@]1(c2cc(-c3cncnc3)c(F)cc2F)CCSC(N)=N1 | inactive |  | 2.96 µM (active) | 3.06 µM (active) | inactive | 2.96 µM (active) | 8.33 µM (active) | 12.1 µM (active) | 0.0469 µM (active)
4 | Cc1cc(CS(=O)(=O)c2ccccc2)cc(OCc2ccc(CN3CCC[C@H]3CO)cc2)c1 | inactive |  | 2.64 µM (active) |  | inactive |  | inactive |  | 5.9 µM (active)
5 | COc1ccc(CCC(=O)Nc2nc3ccc(Cl)cc3s2)cc1OC | inactive | inactive |  |  | inactive |  | inactive | 9.61 µM (active) | 
6 | Cc1cccc(Nc2nc(N[C@@H]3CCCC[C@H]3N)ncc2C(N)=O)c1 | inactive |  | 6.62 µM (active) | 27.3 µM (active) |  | 8.33 µM (active) | inactive | 27.1 µM (active) | 18.7 µM (active)
7 | Clc1ccc(COC(Cn2ccnc2)c2ccc(Cl)cc2Cl)c(Cl)c1 (configuration not stated) | inactive | 18.7 µM (active) |  |  |  |  |  | inactive | 
8 | Cc1ccc(NC(=O)c2ccc(CN3CCN(C)CC3)cc2)cc1Nc1nc(-c2cccnc2)cs1 | inactive |  |  | 24.3 µM (active) |  |  | inactive |  | 11.8 µM (active)
9 | CCC(c1ccc(O)cc1)C(CC)c1ccc(O)cc1 (configuration not stated) | inactive | inactive | 1.05 µM (active) |  |  |  |  | inactive | 
10 | O=C(C=Cc1ccc(O)cc1)c1ccc(O)cc1O | inactive |  | 37.2 µM (active) |  |  | 18.7 µM (active) |  | 6.07 µM (active) | 18.7 µM (active)
11 | COc1cc2c(cc1OC)[C@@H]1Cc3ccc(OC)c(OC)c3CN1CC2 | inactive | inactive | inactive |  | inactive | inactive |  |  | 
12 | CC(C)N(CCCNC(=O)Nc1ccc(C(C)(C)C)cc1)C[C@H]1O[C@@H](n2cc(Br)c3c(N)ncnc32)[C@H](O)[C@H]1O | inactive |  |  | 24.3 µM (active) | inactive |  | inactive | 24.1 µM (active) | 18.7 µM (active)
13 | OCCn1cc(-c2ccc3c(c2)CCC3=NO)c(-c2ccncc2)n1 | inactive | inactive |  |  | inactive | inactive | inactive | 19.2 µM (active) | 
14 | CCC(=C(c1ccc(O)cc1)c1ccc(OCCNC)cc1)c1ccccc1 | inactive |  |  |  |  | 18.7 µM (active) |  | 34.1 µM (active) | 37.2 µM (active)
15 | CC1(C)CC(=O)c2c(C(F)(F)F)nn(-c3ccc(C(N)=O)c(NC4CCC(O)CC4)c3)c2C1 (configuration not stated) | 0.208 µM (active) |  | 0.0743 µM (active) |  | inactive |  | 0.148 µM (active) | 0.304 µM (active) | 0.118 µM (active)
16 | C[C@H](c1ccc(F)cc1CCCC(=O)O)N(c1cc(F)ccc1F)S(=O)(=O)c1ccc(Cl)cc1 | inactive |  | 3.72 µM (active) |  | inactive |  | inactive | 19.2 µM (active) | 18.7 µM (active)
17 | Cc1cc(NC(=O)Nc2ccc(N(C)C)cc2)c2cc(F)cc(F)c2n1 | inactive |  | inactive | inactive | inactive |  |  | inactive | inactive
18 | Cc1nn(Cc2ccccc2Cl)c(C)c1CN(C)CC(O)COc1ccc(Cl)cc1 (configuration not stated) | inactive | 20.9 µM (active) | 1.87 µM (active) |  | inactive | inactive |  | 24.1 µM (active) | 
19 | O=S(=O)(O)c1ccc2cc(N=Nc3cc(S(=O)(=O)O)c4cccnc4c3O)ccc2c1 | inactive | inactive | 18.7 µM (active) |  | inactive |  |  |  | 
20 | Nc1ccn([C@@H]2O[C@H](CO)[C@@H](O)[C@H]2O)c(=O)n1 | 0.0294 µM (active) |  |  | 0.0077 µM (active) | inactive |  | 33.2 µM (active) | inactive | 0.0235 µM (active)
21 | Cc1cc(OCCCS(C)(=O)=O)cc(C)c1-c1cccc(COc2ccc3c(c2)OC[C@H]3CC(=O)O)c1 | inactive | 26.4 µM (active) |  |  | inactive | 33.2 µM (active) |  | inactive | 
22 | O=C(NC[C@H](O)CO)c1ccncc1Nc1ccc(I)cc1F | inactive | inactive | 5.26 µM (active) |  |  |  |  | 21.5 µM (active) | 
23 | CCC(=C(CC)c1ccc(O)cc1)c1ccc(O)cc1 | inactive |  | 4.18 µM (active) | 21.7 µM (active) | inactive |  | 5.9 µM (active) | 7.64 µM (active) | 18.7 µM (active)
24 | COc1cc([C@H]2Oc3cc([C@H]4Oc5cc(O)cc(O)c5C(=O)[C@H]4O)ccc3O[C@H]2CO)ccc1O | inactive |  | 20.9 µM (active) | inactive | inactive | inactive |  |  | 23.5 µM (active)

Source: PubChem BioAssay (NCATS)
